# Compound activity deposited in PubChem by several laboratories.
# Compounds with a hit are over-represented: about 3.7% of the library has one in this group of screens.
# Rce1 inhib: yeast Ras-converting enzyme inhibition; Q03530; calls only; hit rate 0.27% among 290,000; yeast membranes, quenched prenylated peptide cleavage fluorescence;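 active = fall in fluorescence gain of 50% or more versus controls, with final raw signal at or below 3038400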;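 also: plate controls were neutral control wells for no effect and wells lacking membranes for full effect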
# Target sequence (Q03530 whole entry, looked up): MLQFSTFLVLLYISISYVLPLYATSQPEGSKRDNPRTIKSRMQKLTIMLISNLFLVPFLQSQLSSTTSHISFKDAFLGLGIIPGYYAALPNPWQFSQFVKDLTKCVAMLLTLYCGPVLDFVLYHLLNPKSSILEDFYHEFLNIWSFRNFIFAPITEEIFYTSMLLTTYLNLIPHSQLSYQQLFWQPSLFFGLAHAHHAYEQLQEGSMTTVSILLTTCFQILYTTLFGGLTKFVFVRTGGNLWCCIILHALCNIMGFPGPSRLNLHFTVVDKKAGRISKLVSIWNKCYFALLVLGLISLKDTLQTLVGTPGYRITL
# tim23-1 inh: tim23-1 yeast growth inhibition; S. cerevisiae tim23-1 growth, BacTiter-Glo luminescence, 24 h; inhibition, % at 20 µM; hit rate 1.3% among 330,000;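 active = growth inhibition of the mutant yeast at or above 50%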;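 also: temperature-sensitive mutant grown at 25 °C; plate controls were DMSO-treated mutant yeast for no effect and medium wells lacking yeast for full effect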
# PfHsp90 yeast 2: growth inhibition of yeast expressing Plasmodium Hsp90; hit rate 0.32% among 310,000; inhibition, % at 9.4 µM; S. cerevisiae expressing PfHsp90, BacTiter-Glo ATP, 48 h; yeast lacking PDR1 and PDR3 efflux regulators;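 active = every replicate shows inhibition above about 80%, whatever the replicate mean, limit read from the data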;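 also: 0% = DMSO neutral controls and 100% = 20 µM radicicol positive controls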
# TIM10 inh: inhibits growth of TIM10 yeast strain. S. cerevisiae TIM10 strain growth, BacTiter-Glo luminescence, 24 h. inhibition, % at 10 µM. hit rate 1.4% among 330,000. AID 463195;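 active = inhibition of 40% or more at the single tested concentration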;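 also: wild-type TIM10 isogenic control strain grown at permissive 25 °C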
# tim10-1 inh: growth inhibitors of tim10-1 mutant yeast; S. cerevisiae tim10-1 ts strain growth, BacTiter-Glo, 24 h; inhibition, % at 20 µM; hit rate 2.2% among 330,000; AID 463190;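 active = inhibition of at least 40%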;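 also: mutant grown at 25 °C; 0% = DMSO wells with yeast and 100% = wells holding no yeast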
# tim10-1 confirm: tim10-1 yeast growth inhibition, confirmed; shares compounds with tim10-1 inh; S. cerevisiae tim10-1 ts strain growth, BacTiter-Glo, 24 h; inhibition, % at 20 µM; hit rate 56% among 7,400;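 active = inhibition of yeast growth at or above a set limit in either of two repeat tests at 20 µM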;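 also: tim10-1 mutant grown at permissive 25 °C to find synthetic lethal compounds; 0% = DMSO yeast wells and 100% = medium wells without yeast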
# tim10 confirm: TIM10 yeast growth inhibition, confirmed | shares compounds with TIM10 inh | S. cerevisiae tim10 strain growth, BacTiter-Glo luminescence, 24 h | inhibition, % at 10 µM | hit rate 63% among 4,600;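 active = inhibition of yeast growth at or above a set limit in either of two replicates at 10 µM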;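 also: this counterscreen used the strain with wild-type TIM10; 0% = yeast with DMSO and 100% = medium wells lacking yeast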
# tim23-1 confirm: tim23-1 yeast growth inhibition, confirmed; inhibition, % at 20 µM; S. cerevisiae tim23-1 growth, BacTiter-Glo luminescence, 24 h; shares compounds with tim23-1 inh; hit rate 83% among 4,400;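 active = inhibition above about 39% in either of two replicate wells at 20 µM, limit read from the data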;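 also: temperature-sensitive tim23-1 mutant grown at 25 °C; 0% = DMSO wells with yeast and 100% = medium wells without yeast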
# * hit, by the source's call; i = inactive; . = not tested or not shown.
SMILES,Rce1 inhib,tim23-1 inh,PfHsp90 yeast 2,TIM10 inh,tim10-1 inh,tim10-1 confirm,tim10 confirm,tim23-1 confirm
CC1(C)NC(=O)N(CCOCCOc2ccccc2-c2ccccc2)C1=O,i,23,-18,10,10,.,.,.
CCOC(=O)c1sc(-c2ccc(OC)cc2)cc1N,i,25,-8,20,10,.,.,.
COc1ccc(S(=O)(=O)N2CCN(C(=O)c3oc4ccccc4c3C)CC2)cc1,.,53*,16,44*,57*,43*,55*,54*
COc1cccc(C(=O)Nc2ccc(NC(C)=O)cc2)c1,i,1,11,-18,5,.,.,.
CCn1c(/C=C2/C(=O)N(C)c3ccccc32)nc2ccccc2c1=O,i,54*,.,37,50*,32*,.,58*
Cc1ccccc1-n1c(-c2csc(C)c2C)n[nH]c1=S,i,16,-6,18,28,.,.,.
COc1ccccc1NC(=O)Nc1ccc(-n2ccc(C(F)(F)F)n2)cc1,i,64*,10,30,54*,50*,.,60*
COc1ccc(-n2nc(C#N)c(Cl)cc2=O)cc1,.,61*,-206,31,47*,30,.,48*
COc1ccc(/C=C2\SC(N3CCc4ccccc4C3)=NC2=O)cc1,i,65*,-95,53*,55*,50*,-14,52*
COC(=O)CN1C(=S)N(C)C(=O)/C1=C/c1cccs1,i,10,-6,23,27,.,.,.
CN(C)c1ccc(/C=C2\SC(=S)N(Nc3ncc(C(F)(F)F)cc3Cl)C2=O)cc1,i,-2,.,9,22,.,.,.
N/C(=N\OC(=O)c1ccco1)c1ccccc1,i,21,-17,9,14,.,.,.
O=C(CCNS(=O)(=O)c1ccc(F)c(F)c1)NCCN1CCOCC1,.,-4,.,-10,-11,.,.,.
O=C(ONC1=NCCCCC1)c1ccc(Cl)cc1,i,61*,62,87*,52*,38*,84*,41*
COC(=O)C1=C(C)N(c2cc(Cl)cc(Cl)c2)C(=O)C1,i,53*,-8,33,56*,54*,.,46*
CC(=O)Nc1ccc(N2CCCCC2)c(C(=O)Nc2cccc(C)c2)c1,i,54*,-12,38,43*,57*,.,50*
CCN(CC)C(=O)[C@H]1CC(CC(=O)NCCC2=CCCCC2)C(=O)N2CCc3c([nH]c4ccc(OC)cc34)[C@]12C (some centres not stated),.,29,1,3,9,.,.,.
CC1CCc2c(sc3ncnc(NCc4cccnc4)c23)C1 (configuration not stated),i,22,4,13,11,.,.,.
COc1cccc2nc3cc(C)c(C)cc3nc12,i,50*,66,43*,64*,53*,33*,54*
COc1cccc(Nc2nc(-c3sc(N)nc3C)cs2)c1,i,23,21,10,15,.,.,.
O=C1c2ccccc2C(=O)N1C/C=C/c1ccccc1,i,4,-13,-5,6,.,.,.
CCc1cc(C(=O)N2CCCC(CNC(=O)c3ccc(-c4ccccc4)cc3)C2)no1 (configuration not stated),i,35,.,1,39,.,.,.
O=C(NC(=S)Nc1ccccc1N1CCCC1)c1ccccc1Br,i,61*,-6,39,41*,8,.,43*
CC(C)NC(=O)CSc1nnc(CNC(=O)OC(C)(C)C)n1C,i,10,-3,18,-2,.,.,.
CCC(C)(C)n1nnnc1C(c1cccnc1)N1CCCC(C)C1 (configuration not stated),i,7,10,29,20,.,.,.
SMILES,Rce1 inhib,tim23-1 inh,PfHsp90 yeast 2,TIM10 inh,tim10-1 inh,tim10-1 confirm,tim10 confirm,tim23-1 confirm
COc1cc2oc3ccccc3c(=O)c2cc1OC,i,63*,-11,7,43*,21,.,53*
COc1ccc(Br)cc1/C=N/n1c(C)nc2ccccc2c1=O,i,27,7,9,34,.,.,.
COc1ccc(N=Cc2nc(-c3ccccc3)oc2OC(C)=O)cc1,i,70*,-11,48*,46*,47*,26,63*
CN(C)NC(=S)NC(=O)C12CC3CC(CC(C3)C1)C2,i,3,22,27,34,.,.,.
N#C/C(=C\c1ccc(Cl)cc1)c1nc2ccccc2o1,i,76*,-100,31,51*,49*,.,75*
COc1ccccc1NC(=O)/C(C#N)=C/c1cccnc1,i,45,7,20,24,.,.,.
O=C1/C(=C\c2ccncc2)SC(=S)N1C1CCCCC1,i,52*,-17,27,43*,23,.,42*
Cc1ccc(Oc2nnc(-c3cccs3)c3ccccc23)cc1,i,15,-13,-5,14,.,.,.
O=C1/C(=C/c2ccc(F)cc2)CCC1C1CCCC1 (configuration not stated),i,23,18,17,23,.,.,.
CC(C)c1cc(C(=O)NNC(=S)NCc2ccco2)c(O)c(C(C)C)c1,i,54*,-21,57*,55*,57*,7,66*
O=C(O)c1cccc(O)c1O,i,7,10,3,-12,.,.,.
CCOC(=O)C1=C(C)N=C2SC(C(=O)OC)=CC(=O)N2C1c1ccc(F)cc1 (configuration not stated),i,86*,-15,77*,75*,81*,84*,78*
Cc1ccc2nc(N3CCN(C=O)CC3)nc(-c3ccccc3)c2c1,i,60*,-43,29,43*,10,.,42*
N/C(=N\OC(=O)c1ccc2c(c1)OCO2)c1cccnc1,i,10,19,5,14,.,.,.
CCNC(=S)N/N=C/c1sccc1C,i,50,.,27,-2,.,.,.
COc1ccc(C(=O)c2coc3c2C(=O)C(=O)c2ccccc2-3)cc1,i,85*,12,94*,94*,93*,97*,93*
O=C(NC(=S)Nc1ccccc1N1CCCCC1)c1ccco1,i,54*,-11,52*,49*,37*,-18,51*
Nc1ccc(N=Nc2ccccc2)c2ccccc12,i,80*,-2,65*,49*,39*,75*,13
